{
  "source": "PubChem BioAssay (NCATS)",
  "note": "Inconclusive results are not listed. Unmarked numbers belong to inactive results. Activity calls are given as the source filed them. Calls follow the shape of the dose curve; as a rule, active = well fitted inhibition curve with a large enough effect; inconclusive = small, poorly fitted or top-dose-only effect; inactive = flat fitted curve, though single readings scatter. % is scaled to controls: 0 for no effect and ±100 for the full control effect.",
  "data": [
    {"target": "Calcium and integrin-binding protein 1 (Homo sapiens) (UniProt Q99828)", "sequence (Q99828 whole entry, looked up)": "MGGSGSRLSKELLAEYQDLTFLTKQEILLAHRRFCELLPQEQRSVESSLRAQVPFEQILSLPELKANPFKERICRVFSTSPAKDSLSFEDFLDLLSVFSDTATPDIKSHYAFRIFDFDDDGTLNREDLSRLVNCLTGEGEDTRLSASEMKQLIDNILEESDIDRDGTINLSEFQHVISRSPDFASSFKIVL", "test": "Primary qHTS for Identification of Calcium Integrin Binding Protein 1 (CIB1) Competitor (AID 1508620); also: top concentration of the series differs between compounds", "conditions": "CIB1-GST / FITC-alphaIIb peptide fluorescence polarization; series mostly up to 57.7 µM; activity change, negative = inhibition: at the top concentration", "how_it_was_run": "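Fluorescence polarization competition: GST-tagged CIB1 (1 uM final) preincubated with compound 15 min at room temperature, then FITC-labelled alphaIIb peptide (100 nM final) added. After 15 min at room temperature, polarization read at Ex 480/Em 540.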", "values": [
      {"smiles": "CC(C)[C@](O)(c1ccc2cc(OC(F)F)c(OC(F)F)cc2c1)c1cn[nH]n1", "activity change, negative = inhibition": "-5.34% [at 114 µM]"},
      {"smiles": "CC[C@@H]1C(=O)O[C@]23C=C[C@@H]4C(C(=O)OC)=CO[C@H](O[C@@H]12)[C@@H]43", "activity change, negative = inhibition": "2.76% [at 114 µM]"},
      {"smiles": "CC(C)[C@@](O)(c1ccc2cc(OC(F)F)c(OC(F)F)cc2c1)c1cn[nH]n1", "activity change, negative = inhibition": "-5.15% [at 114 µM]"},
      {"smiles": "CCOC(=O)c1ccc(NC2CCCCC2)c(N)c1", "activity change, negative = inhibition": "1.96% [at 114 µM]"},
      {"smiles": "CC(C)=CCc1c(O)cc2oc3cc(C)cc(O)c3c2c1C", "activity change, negative = inhibition": "-2.61% [at 114 µM]"},
      {"smiles": "COc1cccc(OC)c1-c1cc(C(=O)N[C@@H](CC(C)C)C(=O)O)nn1-c1ccnc2cc(Cl)ccc12", "activity change, negative = inhibition": "-1.27% [at 114 µM]"},
      {"smiles": "C=C1CC2C3(C)C(O)CC(=O)C(C)(C)C3C(O)C(OC(C)=O)C2(C)C2C(=O)OC(C)(C(=O)OC)C(=O)C12C", "note": "(centres undefined)", "activity change, negative = inhibition": "-4.86%"},
      {"smiles": "C/C=C(\\C)C(=O)OC1C(C)C2(O)C3C=C(C)C(=O)C3CC(CO)=CC2C2C(C)(C)C12OC(C)=O", "note": "(centres undefined)", "activity change, negative = inhibition": "-4.5%"},
      {"smiles": "Cc1nnc(-c2ccc3occ(-c4ccc(S(C)=O)cc4)c3c2)o1", "note": "(centres undefined)", "activity change, negative = inhibition": "0.238% [at 114 µM]"},
      {"smiles": "CCOc1ccc(-c2nn3ncccc3c2-c2ccc(S(C)(=O)=O)cc2)cc1", "activity change, negative = inhibition": "0.434% [at 114 µM]"},
      {"smiles": "COc1ccc(-c2ccn(CC[C@](C)(C(=O)NO)S(C)(=O)=O)c(=O)c2)c(F)c1", "activity change, negative = inhibition": "-0.0131% [at 114 µM]"},
      {"smiles": "COc1c2cc(c(O)c1OC)CCCCC(O)CCc1ccc(O)c-2c1", "note": "(centres undefined)", "activity change, negative = inhibition": "-8.66%"},
      {"smiles": "CC(=O)OC1CC2C(C)(C)C(=O)C=CC2(C)C2CC(=O)C3=C(CCC3C3=CC(O)OC3=O)C12C", "note": "(centres undefined)", "activity change, negative = inhibition": "0.151%"},
      {"smiles": "Cc1ccccc1-n1nc(-c2c(-c3ccc(F)cc3)nn3c2NC[C@@H](CO)C3)ccc1=O", "activity change, negative = inhibition": "-3.26% [at 114 µM]"},
      {"smiles": "N[C@@H](CC(=O)Nc1ccc(Oc2cc(F)c(F)cc2Br)cc1)C(=O)O", "activity change, negative = inhibition": "-1.55% [at 114 µM]"},
      {"smiles": "CC1(C)CC[C@]2(C(=O)O)CC[C@]3(C)C(=CCC4[C@@]5(C)C[C@@H](O)[C@H](O)[C@@](C)(CO)C5[C@H](O)C[C@]43C)[C@@H]2C1", "note": "(some centres undefined)", "activity change, negative = inhibition": "2.79%"},
      {"smiles": "CC(O)C(=O)/C=C/C=C/C(=O)OC1C=C2COC(=O)C2(O)C2(C)CCCC(C)(C)C12", "note": "(centres undefined)", "activity change, negative = inhibition": "-5.7%"},
      {"smiles": "COc1cccc(CN(C(=O)CC(C)(C)C)C2CC(C(=O)N3CCNCC3)N(Cc3ccc4c(c3)OCO4)C2)c1", "note": "(centres undefined)", "activity change, negative = inhibition": "4.76% [at 114 µM]"},
      {"smiles": "O=C(OC(C(F)(F)F)C(F)(F)F)N1CCN(Cc2cccc(Oc3ccccc3)c2)CC1", "activity change, negative = inhibition": "2.56% [at 114 µM]"},
      {"smiles": "COc1cccc(Cn2ncc3c4sc(S(C)=O)cc4n(C)c3c2=O)c1", "note": "(centres undefined)", "Potency": "inactive"},
      {"smiles": "CC(C)NC(=O)c1ccc(C#Cc2ccncc2)cn1", "activity change, negative = inhibition": "-5.1% [at 114 µM]"},
      {"smiles": "CCCNCCOc1ccc(NC(=O)c2c[nH]c3c2C(=O)CCC3)cc1F", "activity change, negative = inhibition": "5.85% [at 114 µM]"},
      {"smiles": "COc1ccccc1N1CCN(CCCCNC(=O)c2ccc(-c3cscn3)cc2)CC1", "activity change, negative = inhibition": "-3.69% [at 114 µM]"},
      {"smiles": "C=C[C@]1(C)C[C@@H](OC(=O)CSC2C[C@H]3CC[C@@H](C2)N3C)[C@]2(C)[C@H](C)CC[C@]3(CCC(=O)[C@H]32)[C@@H](C)[C@@H]1O", "note": "(some centres undefined)", "activity change, negative = inhibition": "0.458% [at 114 µM]"},
      {"smiles": "CCCSc1nc(NC2CC2c2ccc(F)c(F)c2)c2nnn(C3CC(OCCO)C(O)C3O)c2n1", "note": "(centres undefined)", "activity change, negative = inhibition": "-13.2% [at 114 µM]"},
      {"smiles": "CC(=O)NCC1CN(c2ccc(-c3ccc(CNCc4cn[nH]n4)cc3)c(F)c2)C(=O)O1", "note": "(centres undefined)", "activity change, negative = inhibition": "3.13% [at 114 µM]"},
      {"smiles": "Cc1onc(-c2c(Cl)cccc2Cl)c1CC(=O)NCc1ccc(OCC(F)(F)F)nc1", "activity change, negative = inhibition": "6.04% [at 114 µM]"},
      {"smiles": "COc1cc(C)c(C(=O)OC2C(C)OC(OC3CCC(C)C4C3C=C(C)C3/C(C)=C\\CC/C(C)=C/C5(C)C=C(C(=O)O)C(C)CC56OC(=O)/C(=C(\\O)C34C)C6=O)C(O)C2O)c(OC)c1", "note": "(centres undefined)", "activity change, negative = inhibition": "26.6% [at 30.2 µM]"},
      {"smiles": "CCNC(=O)OC1CCN(c2nncc3cc(OC)c(OC)cc23)CC1", "activity change, negative = inhibition": "-5.86% [at 114 µM]"},
      {"smiles": "Oc1ccccc1-c1cc(-c2ccccc2F)[nH]n1", "activity change, negative = inhibition": "-0.447% [at 114 µM]"},
      {"smiles": "CN1CCc2cc(Cl)c(O)cc2[C@@H](c2cccc3c2OCC3)C1", "activity change, negative = inhibition": "1.01% [at 114 µM]"},
      {"smiles": "CC(=O)OC12CC(C)C(OC(=O)c3ccccc3)C1/C=C(/C)C(OC(=O)c1ccccc1)CC(=O)C(C)(C)/C=C/C(C)C2=O", "note": "(centres undefined)", "activity change, negative = inhibition": "-6.51% [at 30.2 µM]"},
      {"smiles": "CC(=O)O[C@@H]1CC2C(C)(C)C(=O)C=C[C@]2(C)C2CC[C@]3(C)C(=CC(=O)[C@@H]3c3ccoc3)[C@@]21C", "note": "(some centres undefined)", "activity change, negative = inhibition": "4.58%"},
      {"smiles": "NC[C@H]1CCC[C@@H](CNC(=O)[C@@H](Cc2c[nH]c3ccccc23)NC(=O)N2CCC3(C=Cc4ccccc43)CC2)C1", "activity change, negative = inhibition": "1.84%"},
      {"smiles": "COc1cc(Cc2cnc(N)nc2N)c(C(C)C)cc1OC", "activity change, negative = inhibition": "2.79% [at 114 µM]"},
      {"smiles": "CC(=O)OC1C(CO)OC(O[C@H]2[C@H](OC(=O)[C@]34CCC(C)(C)C[C@H]3C3=CCC5[C@@]6(C)CC[C@H](O[C@@H]7O[C@H](C(=O)O)[C@@H](O)[C@H](O[C@@H]8OC[C@@H](O)[C@H](O)[C@H]8O)[C@H]7O[C@@H]7O[C@H](CO)[C@H](O)[C@H](O)[C@H]7O)[C@@](C)(C=O)C6CC[C@@]5(C)[C@]3(C)C[C@H]4O)O[C@H](C)[C@H](OC3OC(C)C(OC4OCC(O)C(O)C4O)C(O)C3O)[C@@H]2O)C(O)C1O", "note": "(some centres undefined)", "activity change, negative = inhibition": "4.08% [at 12.4 µM]"},
      {"smiles": "O=C1OC(c2ccc(O)cc2)C(O)=C1Cc1ccccc1", "note": "(centres undefined)", "activity change, negative = inhibition": "-17.6% [at 114 µM]"},
      {"smiles": "O=C(NC/C=C/CN1CCN(c2cccc(Cl)c2Cl)CC1)c1ccc(-c2ccccn2)cc1", "activity change, negative = inhibition": "0.841% [at 114 µM]"},
      {"smiles": "C=C(C)C1Cc2c(ccc3c2OCC(c2ccc(O)cc2O)C3)O1", "note": "(centres undefined)", "activity change, negative = inhibition": "-7.83%"}
    ]}
  ]
}
